Measurements as given in PubChem BioAssay AID1850 (Southern Research Specialized Biocontainment Screening …, 2009).
Among all 310,000 compounds or so, about 1,000 (0.32%) were called active. Only a sample is shown. Results with a measured potency or affinity are listed apart. Values without a mark were called inactive. How the calls were made is not given here.

test: PhoP regulon inhibitors, Salmonella typhi PhoP promoter GFP reporter, confirmatory (AID 1850); conditions: fluorescence, 4 h, at 50 µM, stronger effect = higher value;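 further: 0% = induced wells with vehicle and 100% = uninduced wells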

First: Cc1ccc(C[n+]2cc(-c3ccc(Cl)cc3)n3c2CCC3)cc1
Second: Cc1ccc(-c2c[n+](Cc3cccc(Cl)c3)c3n2CCC3)cc1
The inhibition of the first is lower: 8.21% for the first, 9.09% for the second.

Going from `Clc1ccc(-c2c[n+](Cc3ccc(Br)cc3)c3n2CCCCC3)cc1` to `Clc1ccc(C[n+]2cc(-c3ccccc3)n3c2CCC3)cc1Cl`, the inhibition falls from 4.54% to -4.76%.

First: COc1ccc(NC(=S)NC(C)C(c2ccccc2)N2CCOCC2)cc1 (configuration not stated)
Second: COc1ccc(Nc2nc(C)c3ccccc3n2)cc1
The inhibition of the first is lower: -8.71% for the first, 1.01% for the second.

Going from `O=C(CNC(=O)Cc1ccc(Cl)cc1)NCC(=O)N1CCCCC1` to `CCC(=O)c1ccc(N2CCN(C(=O)Cc3ccccc3)CC2)c(F)c1`, the inhibition rises from -7.52% to 18.2%.

Going from `CCCCn1c(NS(=O)(=O)c2ccc(C)cc2)c(C(=O)OCC)c2nc3ccccc3nc21` to `CCOC(=O)c1c(NS(=O)(=O)c2ccccc2)n(CCCOC)c2nc3ccccc3nc12`, the inhibition rises from -4.9% to -3.68%.

First: CCC(=O)Nc1c(C#N)c2nc3ccccc3nc2n1C1CCCCC1
Second: Nc1c(S(=O)(=O)c2ccccc2)c2nc3ccccc3nc2n1C1CC1
The inhibition of the first is higher: 0.26% for the first, 0.22% for the second.

Compared with `CCCCn1c(N)c(S(=O)(=O)c2ccc(C)cc2)c2nc3ccccc3nc21`, `Cc1ccc(S(=O)(=O)c2c(N)n(CCCO)c3nc4ccccc4nc23)cc1` is higher in inhibition: -6.91% for the first, 0.68% for the second.

Compared with `CC(=O)Nc1c(S(=O)(=O)c2ccccc2)c2nc3ccccc3nc2n1Cc1ccccc1`, `C=CCn1c(NC(=O)c2ccc(Br)o2)c(S(=O)(=O)c2ccccc2)c2nc3ccccc3nc21` is higher in inhibition: -2.36% for the first, 21.1% for the second.

Going from `CCCCCn1c(NC(=O)c2ccco2)c(S(=O)(=O)c2ccc(C)cc2)c2nc3ccccc3nc21` to `CCCCn1c(NC(=O)c2ccc(Br)o2)c(S(=O)(=O)c2ccccc2)c2nc3ccccc3nc21`, the inhibition falls from -3.82% to -28%.

First: CCOC(=O)c1c(C(=O)OCC)c(C)n(Cc2cc(OC)c(OC)c(OC)c2)c1C
Second: CCOc1ccccc1NC(=O)c1cc(-c2cc(OC)c(OC)c(OC)c2)nc2ccccc12
The inhibition of the first is lower: -2.04% for the first, 6.2% for the second.

First: COc1ccc(C(=O)N/N=C/c2c(C)nn(-c3ccccc3)c2OC)cc1
Second: COc1ccc(Nc2nc(N)c3ccccc3n2)c(OC)c1
The inhibition of the first is lower: -1.74% for the first, 4.67% for the second.

Going from `CCn1c(SCC(=O)NCc2ccccc2)nnc1C(CO)NC(=O)c1ccccc1` (configuration not stated) to `c1ccc(CNc2nc3ccccc3[nH]2)cc1`, the inhibition rises from -10.3% to -2.74%.

Going from `CCOC(=O)c1c(N)nn(C(C)=O)c1-c1ccccc1` to `CCOC(=O)C1=C(c2ccccc2)OC(N)=C(C#N)C1c1cccnc1` (configuration not stated), the inhibition rises from -5.98% to 9.75%.

Compared with `Cc1ccccc1OCC(=O)Nc1nnc(COc2ccccc2)s1`, `O=C(Nc1ccccc1)c1cc2ccccc2o1` is higher in inhibition: -8.87% for the first, 21.6% for the second.

First: CCCCn1c(SCC(=O)Nc2nnc(CC)s2)nc2ccccc2c1=O
Second: CCN(CC)CC(=O)Nn1c(C)nc2c(ncn2-c2ccccc2)c1=O
The inhibition of the first is lower: -4.64% for the first, 2.92% for the second.

Going from `O=C(N/N=C\c1ccc(Cl)s1)c1ccc(Cn2cccn2)o1` to `CCOC(=O)N/N=C/c1ccccc1OCc1ccc(Cl)cc1`, the inhibition rises from -13.9% to 2.12%.

First: C=C(C)c1cccc(C(C)(C)NC(=O)NCCCN2CCCC2=O)c1
Second: CC(=O)c1ccc(NC(=S)NCc2ccc(Cl)cc2Cl)cc1
The inhibition of the first is higher: -0.97% for the first, -6.96% for the second.

Going from `Cc1noc(C)c1CSCC(=O)N1CCN(c2ccc([N+](=O)[O-])cc2)CC1` to `Cc1ccc(NC(=O)CS(=O)CC(=O)Nc2ccc(N3CCOCC3)cc2)cc1Cl` (configuration not stated), the inhibition rises from 2.46% to 12.6%.

Compared with `O=[N+]([O-])c1ccc(/C=[N+](\[O-])[C@@H]2CCCC[C@@H]2/[N+]([O-])=C/c2ccc([N+](=O)[O-])o2)o1`, `CCc1ccc(C(=O)/C=C/c2ccc([N+](=O)[O-])o2)cc1` is lower in inhibition: 7.15% for the first, -7.72% for the second.

First: O=c1oc2cc(S(=O)(=O)NCCCO)ccc2c2ccc(S(=O)(=O)NCCCO)cc12
Second: O=c1oc2ccccc2c(O)c1Cc1cc(Cl)c2cccnc2c1O
The inhibition of the first is lower: 0.32% for the first, 10.9% for the second.

Compared with `Cc1cccc(NC(=O)c2cc3ccccc3o2)c1`, `CC(C(=O)c1ccc(Br)cc1)[n+]1cccc(NC(=O)c2ccccc2)c1` (configuration not stated) is higher in inhibition: -8.7% for the first, 4.99% for the second.

First: COc1ccc(Nc2cc(Nc3cc(OC)c(OC)c(OC)c3)ncn2)cc1
Second: COc1cc2nc(Nc3ccc(C)c(C)c3)nc(N)c2cc1OC
The inhibition of the first is higher: 10.6% for the first, -4.96% for the second.

Going from `CC(C(=O)c1ccc(-c2ccccc2)cc1)[n+]1cccc(C(N)=O)c1` (configuration not stated) to `O=C(CN1CC[n+]2c(-c3ccccc3)csc21)c1ccc(Br)cc1`, the inhibition rises from 5.49% to 7.36%.

First: CC(=O)C1=C(C)OC(N)=C(C#N)C1c1cccnc1 (configuration not stated)
Second: Cc1ccsc1/C=C(\C#N)C(=O)NCc1cccnc1
The inhibition of the first is higher: -13.9% for the first, -18.9% for the second.

Compared with `CCC(C)(C)n1nnnc1C(c1cc2cc(C)cc(C)c2[nH]c1=O)N1CCN(C(=O)c2ccco2)CC1` (configuration not stated), `CCOC(=O)N1CCN(Cc2ccc(O)c3ncccc23)CC1` is lower in inhibition: 8.8% for the first, 1.82% for the second.

Going from `COc1ccccc1C1/C(=C(\O)c2ccc3c(c2)OCCO3)C(=O)C(=O)N1CCCn1ccnc1` (configuration not stated) to `COc1ccc2nc(N(CCN(C)C)C(=O)c3ccc(C(=O)c4ccccc4)cc3)sc2c1`, the inhibition falls from 5.32% to -16%.

Going from `CN1CCN(Cc2cc(Cl)c3cccnc3c2OC(=O)c2cccs2)CC1` to `COCc1cc(CN2CCN(C)CC2)c(O)c2ncccc12`, the inhibition rises from -8.42% to 4.48%.

First: O=c1c(CN2CCN(c3ccccn3)CC2)coc2ccccc12
Second: CCOC(=O)N1CCN(Cc2ccccc2Cl)CC1
The inhibition of the first is higher: -1.82% for the first, -4.15% for the second.

Going from `Cc1ccccc1CSCC(Nc1ccc(C(=O)O)cc1[N+](=O)[O-])C(=O)O` (configuration not stated) to `CC1(C)CC(=O)C(C(=O)Cc2ccccc2[N+](=O)[O-])C(=O)C1`, the inhibition rises from -0.8% to 2.13%.

Going from `CCc1nnc(NS(=O)(=O)c2ccc(N3C(=O)C4CC=C(Cl)CC4C3=O)cc2)s1` (configuration not stated) to `Cc1cc(/C=C2\SC(=O)NC2=O)c(C)n1-c1ccc(N(C)C)cc1`, the inhibition falls from 5.39% to -4.88%.

First: COc1ccc2nc(NCc3ccccc3)[nH]c2c1
Second: CCOc1ccc(Nc2nc(N)c([N+](=O)[O-])c(NCc3ccccc3)n2)cc1
The inhibition of the first is higher: 18.6% for the first, -9.51% for the second.

First: Cc1cc([N+](=O)[O-])nn1CC(=O)N1CCOCC1
Second: CCC1CCCCN1C(=O)c1cc(COc2ccc(-n3cncn3)cc2)on1 (configuration not stated)
The inhibition of the first is higher: 12.6% for the first, -7.8% for the second.

Compared with `c1ccc(-c2cc(-c3ccccc3)[n+](-c3ccccc3)c(-c3ccccc3)c2)cc1`, `Cc1ccc(-c2cc(-c3ccccc3)cc(-c3ccccc3)[n+]2-c2ccccc2)cc1` is higher in inhibition: 19.1% for the first, 20.6% for the second.

Going from `Fc1ccc(C[n+]2c(-c3ccccc3)cc(-c3ccccc3)cc2-c2ccccc2)cc1` to `Clc1ccc(C[n+]2c(-c3ccccc3)cc(-c3ccccc3)cc2-c2ccccc2)cc1`, the inhibition rises from 11.1% to 16.5%.

First: CN(c1ccccc1C(=O)Nc1ccc(S(=O)(=O)N2CCCC2)cc1)S(C)(=O)=O
Second: CC(=O)Nc1ccc(NC(=O)[C@H](C)NC(=O)c2ccco2)cc1
The inhibition of the first is higher: 9.12% for the first, 2.64% for the second.

First: CCOc1ccccc1NC(=O)c1oc2ccccc2c1NC(=O)C1CCCO1 (configuration not stated)
Second: CCOC(=O)c1oc2ccccc2c1COC(=O)CNC(=O)c1ccccc1OC
The inhibition of the first is higher: 0.28% for the first, -8.98% for the second.

Going from `CCOC(=O)C1(Cc2cccc(F)c2)CCN(CC(O)CO)CC1` (configuration not stated) to `CCOC(=O)C1CCN(Cc2cc(C(C)(C)C)c(O)c(C(C)(C)C)c2)CC1`, the inhibition falls from 1.5% to -7.6%.

Compared with `COc1ccc(/C=N/NC(=O)c2[nH]ncc2Br)c(OC)c1`, `COc1ccc(OC)c(/C=N/NC(=O)c2[nH]ncc2Br)c1` is lower in inhibition: 4.69% for the first, -1.03% for the second.

First: CCn1c(=S)sc2c(=O)n(CC(=O)Nc3ccc(Cl)cc3)c(C)nc21
Second: Nc1nc(Nc2ccc(Cl)cc2)n[nH]1
The inhibition of the first is higher: 1.24% for the first, 1.12% for the second.

First: O=C(CN1CC[n+]2c(-c3cccs3)csc21)c1ccc(Br)cc1
Second: Cc1c(C)[n+](=O)c(-c2ccc(Br)cc2)c(C)n1[O-]
The inhibition of the first is lower: -5.14% for the first, 4.2% for the second.

First: C/C(=N/Oc1nc(C)cc(C)n1)c1ccccc1
Second: Cc1cc(/C=N/O)c(C)n1-c1ccccc1
The inhibition of the first is lower: -15.4% for the first, -9.52% for the second.

First: C[n+]1c(/C=C/c2ccc(O)cc2)ccc2ccccc21
Second: CC[n+]1c(/C=C/c2ccc(N(C)C)cc2)ccc2ccccc21
The inhibition of the first is higher: 10.8% for the first, 1.34% for the second.

Compared with `COc1cc2nc(Nc3ccc(C)c(Cl)c3)nc(N)c2cc1OC`, `COc1ccc(Cl)cc1Nc1nc(N)c2ccccc2n1` is lower in inhibition: 5.86% for the first, 2.43% for the second.

Going from `CCOc1ccc(Nc2ncnc(N)n2)cc1` to `COc1cc2ncnc(NCc3ccc(C)o3)c2cc1OC`, the inhibition falls from 20.7% to 1.27%.

Going from `CCOC(=O)CSc1nnc2n1C(C)(C)Cc1ccccc1-2` to `Cc1cc2n(n1)C(c1ccco1)Nc1ccccc1-2` (configuration not stated), the inhibition falls from 11.2% to -1.68%.

Going from `O=c1[nH]c(C2CCCN(S(=O)(=O)c3ccccc3F)C2)nc2c1nnn2Cc1ccccc1Cl` (configuration not stated) to `CCCN(CCC)CC(=O)NCC1(c2ccccc2)CCOCC1`, the inhibition rises from 0.52% to 5.98%.
